These results are taken from PubChem BioAssay (EPA / NIEHS).

Results filed as inconclusive are left out. Activity calls are given as the source filed them. How the source made its calls, unless noted: active means hit-call score of the fitted dose curve at least 0.9, where 1 is the maximum; inactive means score below 0.9.

As a reminder, the AC50 is the concentration at which the activity in the assay is half-maximal.

Experiment [1] can be described thus: ACEA_ER_80hr: ACEA Biosciences xCELLigence Real-Time Cell Analysis on Estrogen Receptor Agonism for Proliferation (AID 2282667; active means hit-call score of the fitted dose curve at least 0.9, where 1 is the maximum). To be noted: T47D proliferation, impedance (xCELLigence), 80 h. An outline of the steps:
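Real-time electrical impedance tracked growth of the human breast line T47D, with the 80 h post-dosing value used. Dosing spanned eight 1:4 steps down from a 100 uM final top concentration, run in duplicate.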

Experiment [2] can be described thus: ATG_CRE_CIS: Attagene CIS-FACTORIAL HepG2 Assay for human cAMP Responsive Element (CRE) binding protein 3 (AID 2282926). Particulars: HepG2 CRE cis-reporter, Attagene multiplexed mRNA; actives raise or lower the signal. In short, it runs like this:
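Assay format: transient reporter transfection of HepG2, 24 h treatment, total RNA isolation with DNase I step. Reporter abundance read by fluorescence after PCR and capillary separation; DMSO-normalised gain or loss fitting.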

Experiment [3] deals with CCAAT/enhancer-binding protein beta (Homo sapiens) (UniProt P17676). The experiment is described as follows: ATG_C_EBP_CIS: Attagene CIS-FACTORIAL HepG2 Assay for human CCAAT/Enhancer Binding Protein (C/EBP) beta (AID 2282927). To be noted: HepG2 Attagene cis-factorial transcription factor reporter; actives raise or lower the signal. An outline of the steps: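 HepG2, transient MRTU transfection, 24 h treatment. RT-PCR plus CE fluorescence; DMSO negative control, bidirectional fit.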

A short description of experiment [4]: ATG_CMV_CIS: Attagene CIS-FACTORIAL HepG2 Assay for human CMV (Internal Marker) (AID 2282928).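 Further: endpoint acts as a background internal control marker rather than a target.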 To be noted: HepG2 CMV promoter reporter, transcription factor profiling; actives raise or lower the signal. In short, it runs like this:
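Reporter transcripts from transfected HepG2 cells are isolated after 24 h of chemical dosing, reverse-transcribed and amplified. Fragments labeled with 6-FAM are cut with HpaI and quantified by capillary electrophoresis; DMSO defines baseline.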

Experiment [5] can be described thus: ATG_DR4_LXR_CIS: Attagene CIS-FACTORIAL HepG2 Assay for human Liver X Receptor (LXR), DR4 submotif (AID 2282929). Particulars: HepG2 Attagene DR4 cis-reporter, mRNA transcription; actives raise or lower the signal. In short, it runs like this: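 Fluorescence intensity of labelled reporter cDNA fragments, separated by capillary electrophoresis, gives the signal. HepG2 cells bearing cis-regulated reporter constructs were treated 24 h; activity fitted bidirectionally relative to DMSO negative control.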

For experiment [6], the target named is Aryl hydrocarbon receptor (Homo sapiens) (UniProt P35869). The experiment is described as follows: ATG_Ahr_CIS: Attagene CIS-FACTORIAL HepG2 Assay for human Aryl Hydrocarbon Receptor (Ahr) (AID 2282930). Particulars: HepG2 AhR cis-factorial reporter transcription; actives raise or lower the signal. An outline of the steps: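 Endogenous factor activity is tracked through cis-promoter reporter units transfected into HepG2 cells. Transcript levels at 24 h are read by fluorescent RT-PCR and capillary electrophoresis, with activity in either direction scored relative to DMSO.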

Experiment [7] in a line: ATG_AP_1_CIS: Attagene CIS-FACTORIAL HepG2 Assay for human Activator Protein 1 (AP-1) (AID 2282931). To be noted: HepG2 Attagene cis-factorial AP-1 reporter mRNA; actives raise or lower the signal. In short, it runs like this: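 Multiplexed HepG2 reporter assay, 24 h dosing. mRNA induction detected by RT-PCR plus capillary electrophoresis. Activity fitted in both directions against DMSO.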

Experiment [8] in a line: ATG_AP_2_CIS: Attagene CIS-FACTORIAL HepG2 Assay for human Activator Protein 2 (AP-2) (AID 2282932). To be noted: HepG2 AP-2 cis-reporter, Attagene transcription factor profiling; actives raise or lower the signal. In short, it runs like this:
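Read-out: fluorescent reporter mRNA via RT-PCR and capillary electrophoresis, 24 h post-dose in transiently transfected HepG2. Endogenous factors drive cis-promoter reporters; gain or loss of signal fitted bidirectionally against DMSO.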

Experiment [9] is described as follows: ATG_BRE_CIS: Attagene CIS-FACTORIAL HepG2 Assay for human Bone Morphogenetic Protein (BMP) Response Element (BRE) (AID 2282933). To be noted: HepG2 BMP response element reporter, Attagene transcription factor profiling; actives raise or lower the signal. In short, it runs like this: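 Endogenous transcription factor activity at a BMP response element was monitored in transfected HepG2 cells 24 h after dosing. Fluorescent RT-PCR products were resolved by capillary electrophoresis, and activity was fitted in both directions versus DMSO.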

Experiment [10] addresses Retinoic acid receptor alpha (Homo sapiens) (UniProt P10276). The experiment is described as follows: ATG_DR5_RAR_CIS: Attagene CIS-FACTORIAL HepG2 Assay for human Retinoic Acid Receptor Alpha (RARE), DR5 submotif (AID 2282934).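 On AC50: reporter responds to endogenous RAR alpha beta and gamma in HepG2 not RARA alone.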 Particulars: HepG2 Attagene cis-factorial RARE DR5 reporter, mRNA; actives raise or lower the signal. In short, it runs like this: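 After 24 h of chemical exposure, transiently transfected HepG2 cells were lysed for total RNA; the DR5-regulated reporter transcript was quantified via RT-PCR and capillary electrophoresis, with activity fitted bidirectionally against DMSO.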

The target in experiment [11] is Transcription factor E2F1 (Homo sapiens) (UniProt Q01094). The experiment is described as follows: ATG_E2F_CIS: Attagene CIS-FACTORIAL HepG2 Assay for human E2F Transcription Factor 1 (AID 2282935). Particulars: HepG2 Attagene cis-reporter, E2F reporter RNA transcripts; actives raise or lower the signal. An outline of the steps:
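Transient MRTU transfection of HepG2; 24 h compound exposure; RNA → oligo(dT) RT → PCR → FAM label → HpaI cut → CE fluorescence. Gain/loss of signal fit against DMSO.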

Experiment [12] is described as follows: ATG_E_Box_CIS: Attagene CIS-FACTORIAL HepG2 Assay for human Enhancer Box (E-box) (AID 2282936). Particulars: HepG2 E-box cis-reporter transcription, actives raise or lower the signal. In short, it runs like this:
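Transiently transfected HepG2, endogenous TF-driven reporters, 24 h dosing. Readout: RT-PCR plus capillary electrophoresis of fluorescent reporter fragments. Gain or loss of signal fitted bidirectionally against DMSO baseline.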

The nature of experiment [13]: ATG_M_61_CIS: Attagene CIS-FACTORIAL HepG2 Assay for M61 Transcription Factor (Internal Marker) (AID 2282937). To be noted: HepG2 Attagene CIS-FACTORIAL M61 internal marker reporter; actives raise or lower the signal. In short, it runs like this: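 Endogenous transcription factor activity in HepG2 is read through transiently transfected cis-element reporter units. After 24 h dosing, RNA undergoes reverse transcription, PCR and primer extension with 6-FAM before capillary electrophoresis; DMSO-referenced bidirectional fit.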

Experiment [14] can be described thus: ATG_M_19_CIS: Attagene CIS-FACTORIAL HepG2 Assay for M19 Transcription Factor (Internal Marker) (AID 2282939). To be noted: HepG2 Attagene CIS-FACTORIAL M19 internal marker reporter; actives raise or lower the signal. In short, it runs like this: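 Background-control endpoint from a multiplexed HepG2 reporter panel. Cells carrying cis-regulated reporter constructs are treated 24 h, then reporter transcripts are amplified, fluorescently labelled and sized by capillary electrophoresis. DMSO defines baseline.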

The nature of experiment [15]: ATG_ERE_CIS: Attagene CIS-FACTORIAL HepG2 Assay for Estrogen Response Element (ERE) (AID 2282940). Particulars: HepG2 ERE cis-reporter, Attagene RNA transcript; actives raise or lower the signal. An outline of the steps: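 Cells used were human hepatoma HepG2, transfected with multiple reporter transcription units under cis-regulatory promoters. Reporter mRNA, read 24 h post-dosing via fluorescent RT-PCR products on capillary electrophoresis, was fitted bidirectionally relative to DMSO.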

The nature of experiment [16]: ATG_Ets_CIS: Attagene CIS-FACTORIAL HepG2 Assay for human Erythroblast Transformation Specific (ETS) (AID 2282941). Particulars: HepG2 ETS cis-reporter transcription, actives raise or lower the signal. In short, it runs like this:
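Bidirectional fit versus DMSO of reporter mRNA signal, detected by RT-PCR and capillary electrophoresis in HepG2 cells transiently transfected with cis-element reporters and dosed 24 h.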

Experiment [17] has as its target Hepatocyte nuclear factor 3-beta (Homo sapiens) (UniProt Q9Y261). The experiment is described as follows: ATG_FoxA2_CIS: Attagene CIS-FACTORIAL HepG2 Assay for human Forkhead box A2 (FOXA2) (AID 2282942). Particulars: HepG2 cis-reporter transcription factor activity, 24 h; actives raise or lower the signal. An outline of the steps: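 Reporter transcript induction is measured by fluorescence after capillary electrophoresis of RT-PCR products from HepG2 cells exposed 24 h. Cis-regulated reporter units report endogenous factor activity; curves fitted both directions against DMSO.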

Experiment [18] can be described thus: ATG_FoxO_CIS: Attagene CIS-FACTORIAL HepG2 Assay for human Forkhead box O (FoxO) (AID 2282943). To be noted: HepG2 Attagene cis-reporter, FoxO element, mRNA; actives raise or lower the signal. An outline of the steps: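 Transfected HepG2 reporter cells exposed to test chemical for 24 h; reporter RNA measured by reverse transcription, PCR and fluorescent capillary electrophoresis; curves fitted for increases and decreases against DMSO.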

Experiment [19] is described as follows: ATG_GATA_CIS: Attagene CIS-FACTORIAL HepG2 Assay for human GATA Binding Protein (AID 2282944). Particulars: HepG2 GATA cis-element reporter, Attagene multiplex mRNA; actives raise or lower the signal. An outline of the steps: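 Endogenous transcription factor activity was captured through cis-promoter-driven reporters in transfected HepG2 cells. After 24 h exposure, reporter transcripts were quantified by RT-PCR with fluorescent capillary electrophoresis, and responses fitted both directions against DMSO.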

Experiment [20] can be described thus: ATG_EGR_CIS: Attagene CIS-FACTORIAL HepG2 Assay for human Early Growth Response 1 (EGR1) (AID 2282938). To be noted: HepG2 Attagene CIS-FACTORIAL EGR reporter mRNA; actives raise or lower the signal. An outline of the steps: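 Activity is taken as induction or loss of reporter mRNA versus DMSO, fitted bidirectionally. Transcripts from cis-regulated reporter units in transiently transfected HepG2 were measured after 24 h by RT-PCR with capillary electrophoresis.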

Sequence of Aryl hydrocarbon receptor (Homo sapiens) (P35869 whole entry, looked up): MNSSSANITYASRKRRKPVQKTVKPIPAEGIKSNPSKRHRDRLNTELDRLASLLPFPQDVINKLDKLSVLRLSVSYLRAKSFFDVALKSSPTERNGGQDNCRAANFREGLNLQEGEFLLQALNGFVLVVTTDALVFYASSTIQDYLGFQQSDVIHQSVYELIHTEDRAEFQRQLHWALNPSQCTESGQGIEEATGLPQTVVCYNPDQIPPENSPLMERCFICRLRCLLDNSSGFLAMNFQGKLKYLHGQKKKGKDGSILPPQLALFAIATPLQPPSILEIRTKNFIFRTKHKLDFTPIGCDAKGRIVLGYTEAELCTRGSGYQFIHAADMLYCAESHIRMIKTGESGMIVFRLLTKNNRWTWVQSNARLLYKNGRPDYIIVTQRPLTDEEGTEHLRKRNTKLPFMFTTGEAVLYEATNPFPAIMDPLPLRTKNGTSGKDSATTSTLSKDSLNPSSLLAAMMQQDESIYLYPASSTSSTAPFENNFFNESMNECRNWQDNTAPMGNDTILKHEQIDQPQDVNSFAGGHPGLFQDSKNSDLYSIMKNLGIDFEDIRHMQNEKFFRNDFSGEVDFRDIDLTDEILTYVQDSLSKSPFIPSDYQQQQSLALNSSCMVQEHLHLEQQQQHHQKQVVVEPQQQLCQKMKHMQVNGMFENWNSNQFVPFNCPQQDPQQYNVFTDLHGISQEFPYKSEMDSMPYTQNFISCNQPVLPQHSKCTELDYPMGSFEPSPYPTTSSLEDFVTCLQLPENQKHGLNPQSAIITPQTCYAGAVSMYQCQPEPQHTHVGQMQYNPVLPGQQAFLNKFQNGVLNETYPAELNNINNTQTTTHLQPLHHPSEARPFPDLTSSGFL
Sequence of Retinoic acid receptor alpha (Homo sapiens) (P10276 whole entry, looked up): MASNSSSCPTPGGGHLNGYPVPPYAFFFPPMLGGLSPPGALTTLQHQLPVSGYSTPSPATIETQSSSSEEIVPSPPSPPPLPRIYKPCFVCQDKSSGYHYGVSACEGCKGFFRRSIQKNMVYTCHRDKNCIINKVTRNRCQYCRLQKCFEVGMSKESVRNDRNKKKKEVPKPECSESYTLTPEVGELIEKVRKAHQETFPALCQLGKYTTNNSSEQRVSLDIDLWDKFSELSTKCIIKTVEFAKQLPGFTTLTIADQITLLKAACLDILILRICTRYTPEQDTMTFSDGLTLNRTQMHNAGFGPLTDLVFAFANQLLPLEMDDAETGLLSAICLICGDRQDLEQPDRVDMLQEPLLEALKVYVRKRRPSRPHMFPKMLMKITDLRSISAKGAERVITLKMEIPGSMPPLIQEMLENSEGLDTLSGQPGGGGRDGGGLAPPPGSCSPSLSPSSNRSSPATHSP
Sequence of Transcription factor E2F1 (Homo sapiens) (Q01094 whole entry, looked up): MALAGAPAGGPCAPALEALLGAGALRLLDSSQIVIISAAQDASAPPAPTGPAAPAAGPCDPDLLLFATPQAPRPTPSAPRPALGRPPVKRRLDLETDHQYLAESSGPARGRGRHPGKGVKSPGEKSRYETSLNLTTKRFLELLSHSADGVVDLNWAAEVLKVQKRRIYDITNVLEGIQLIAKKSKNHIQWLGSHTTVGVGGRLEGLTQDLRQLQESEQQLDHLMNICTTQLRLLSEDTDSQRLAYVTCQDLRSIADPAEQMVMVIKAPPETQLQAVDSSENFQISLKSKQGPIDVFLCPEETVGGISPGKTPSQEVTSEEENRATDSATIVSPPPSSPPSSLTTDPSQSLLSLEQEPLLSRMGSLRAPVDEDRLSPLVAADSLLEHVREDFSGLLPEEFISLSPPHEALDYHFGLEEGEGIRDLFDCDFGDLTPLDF
Sequence of CCAAT/enhancer-binding protein beta (Homo sapiens) (P17676 whole entry, looked up): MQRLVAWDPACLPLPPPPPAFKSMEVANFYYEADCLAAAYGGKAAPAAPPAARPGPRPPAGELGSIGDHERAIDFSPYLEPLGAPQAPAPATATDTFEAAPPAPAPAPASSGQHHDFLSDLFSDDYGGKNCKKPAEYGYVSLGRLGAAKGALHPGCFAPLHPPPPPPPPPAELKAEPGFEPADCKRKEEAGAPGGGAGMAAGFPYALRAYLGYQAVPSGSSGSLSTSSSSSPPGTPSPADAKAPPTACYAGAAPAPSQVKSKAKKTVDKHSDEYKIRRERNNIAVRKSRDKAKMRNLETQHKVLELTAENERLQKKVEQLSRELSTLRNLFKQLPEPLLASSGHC
Sequence of Hepatocyte nuclear factor 3-beta (Homo sapiens) (Q9Y261 whole entry, looked up): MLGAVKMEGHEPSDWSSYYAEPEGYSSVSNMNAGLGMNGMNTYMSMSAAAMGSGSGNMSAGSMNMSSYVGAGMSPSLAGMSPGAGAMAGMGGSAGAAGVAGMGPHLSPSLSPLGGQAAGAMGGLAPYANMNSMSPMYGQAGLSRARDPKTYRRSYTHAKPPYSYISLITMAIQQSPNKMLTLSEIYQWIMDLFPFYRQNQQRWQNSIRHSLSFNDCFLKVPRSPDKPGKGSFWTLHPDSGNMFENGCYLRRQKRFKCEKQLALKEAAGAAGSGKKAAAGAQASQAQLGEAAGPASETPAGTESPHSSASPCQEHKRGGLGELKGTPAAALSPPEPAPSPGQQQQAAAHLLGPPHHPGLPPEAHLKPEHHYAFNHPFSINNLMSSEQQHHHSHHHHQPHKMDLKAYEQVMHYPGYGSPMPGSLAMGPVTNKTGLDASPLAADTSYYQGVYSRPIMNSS

Turning to `O=C(O)CC(C(=O)O)S(=O)(=O)O` (stereo unspecified), the compound was called inactive in experiment [1], in experiment [2], in experiment [3], in [4], in experiment [5] and in experiment [6]. Moreover, the outcome in [7], in [8], in [9], in [10], in experiment [11] and in experiment [12] was inactive. Further, the outcome in [13], in experiment [14], in experiment [15], in experiment [16], in experiment [17] and in [18] was inactive. Further, the outcome in [19] was inactive.

Turning to `CO[Si](C)(C)OC`, the result in [1], in experiment [2], in experiment [3], in experiment [4], in experiment [5] and in experiment [7] was inactive. Besides, the call in experiment [8], in [9], in experiment [10], in experiment [11], in experiment [12] and in experiment [13] was inactive. Besides, the result in [20], in experiment [14], in experiment [15], in experiment [17], in experiment [18] and in experiment [19] was inactive. The AC50 in experiment [6] was 376 nM (active).

Consider `CCCCCOC(=O)CCCCC`, for which the result in experiment [1], in [2], in experiment [3], in experiment [4], in [5] and in experiment [6] was inactive. In addition, the result in [7], in experiment [8], in [9], in experiment [10], in [11] and in [12] was inactive. Besides, the compound was called inactive in [13], in experiment [20], in experiment [14], in experiment [15], in [16] and in [17]. Besides, the result in experiment [19] was inactive.

In the case of `CC=C(C)C(C)=O`, the result in experiment [1], in [2], in [3], in experiment [4], in experiment [5] and in [6] was inactive. Besides, the compound was called inactive in [7], in [8], in [9], in experiment [11], in experiment [12] and in experiment [13]. Further, the outcome in [20], in experiment [14], in experiment [15], in [17], in [18] and in experiment [19] was inactive. Moreover, the AC50 in [10] was 43 µM (active).
